PMC5540273 (PLoS ONE, 2017)

System: PKMYT1
Conditions: concentration: 1 μM, replicates: in singlicate; n = 1
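Further: KINOMEscan kinase panel screen.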

| Structure (SMILES) | %Inh [%] |
| --- | --- |
| Cc1cccc(-c2nc(-c3ccc(S(C)(=O)=O)cc3)sc2-c2ccncc2)c1 | 20 |
| Cc1ccc(NC(=O)c2ccnc(N3CCN(C)CC3)c2)cc1-c1ccc(C(=O)NCC2CC2)cc1 [GW775604] | 9 |
| COc1ccc(COc2cc(-n3cnc4ccccc43)sc2C(N)=O)cc1 [GSK1024304] | 0 |
| Fc1ccc(-c2ncn(CCCN3CCOCC3)c2-c2ccccn2)cc1 [SB-211742] | 0 |
| CCCCCc1nc2c(N)ncnc2n1CCCCC [SKF-97255] | 0 |
| N#Cc1c(N2CCOCC2)sc(-c2ccn[nH]2)c1-c1ccc(Cl)cc1 | 10 |
| O=C(Nc1cccc(-c2nn3ncccc3c2-c2ccnc(Nc3cccc(C(F)(F)F)c3)n2)c1)c1c(F)cccc1F [GSK299495] | 9 |
| CC(=O)Nc1ccc(COc2ccc(Nc3ccnc4cc(-c5ccccn5)ccc34)cc2)cc1.Cl [GW440148] | 0 |
| c1ccc(-c2cc(-c3c[nH]nc3-c3ccccn3)ccn2)cc1 [GW576604] | 3 |
| O=C(c1ccc(-c2cc(-c3c[nH]nc3-c3ccccn3)ccn2)cc1)N1CCOCC1 [GW812171] | 6 |
| Nc1nc(-c2ccc3c(N)n[nH]c3c2)cc(N2CCCC2)n1 [GSK2227430] | 0 |
| COc1ccc(Nc2nccc(N3CCC(NC(=O)Nc4cccc(C(C)=O)c4)C3)n2)cc1 (centres unmarked) [GSK1379731] | 0 |
| O=C1Cc2cc(Nc3nc(NCc4cccc(S(=O)(=O)C(F)(F)F)c4)ncc3C(F)(F)F)ccc2N1 | 17 |
| Cc1cccc(Cn2ccn3c(=O)cc(N4CCOCC4)nc23)c1 [GSK2297542] | 16 |
| O=c1cc(N2CCOCC2)nc2n(Cc3cccc(F)c3)ccn12 [GSK2297430] | 0 |
| Cc1nnc(-c2ccc3occ(-c4ccc(C(C)O)cc4)c3c2)o1 (centres unmarked) | 0 |
| O=c1cc(N2CCOCC2)nc2n(Cc3cccc4ccccc34)ccn12 [GSK2333389] | 4 |

| Structure (SMILES) | %Inh [%] |
| --- | --- |
| Fc1ccc(-c2ncn(CCCN3CCOCC3)c2-c2cccnc2)cc1 [SB-211743] | 0 |
| Cc1ccc(C(=O)NCC(N)=O)cc1-n1c(C)cc(OCc2ccc(F)cc2F)c(Br)c1=O | 22 |
| Cn1ccc2ncnc(Oc3ccc(NC(=O)Nc4ccncc4)c(Cl)c3)c21 | 2 |
| COc1ccc(Nc2ncc(C#N)c(Nc3ccccc3C(N)=O)n2)cc1N1CCN(C)CC1.Cl [GSK1558669] | 41 |
| COc1ccc(S(=O)(=O)NC2CCN(c3cc(C)nc(Nc4cccc(C#N)c4)n3)CC2)cc1.O=C(O)C(F)(F)F [GSK1653539] | 0 |
| c1ccc(-c2n[nH]cc2-c2ccnc3ccccc23)nc1 [GW271431] | 3 |
| Nc1nccc(-c2c(-c3ccc(F)cc3)ncn2C2CCN(CC(F)(F)F)CC2)n1 [SB-236560] | 20 |
| COc1cc2ncn(-c3cc(OCc4sccc4Cl)c(C(N)=O)s3)c2cc1OC [GSK448459] | 0 |
| O=c1cc(N2CCOCC2)nc2n(Cc3cccc(Cl)c3Cl)c(C3CC3)nn12 [GSK2358994] | 0 |
| CCc1nc(-c2cccc(C)c2)c(-c2ccnc(NCc3ccccc3)c2)s1 | 5 |
| CSc1ccc(-c2cc3ncnc(SCC(=O)O)c3s2)cc1 | 10 |
| COc1ccc(Nc2nccc(N3CCC(NC(=O)Nc4cc(C)ccc4C)C3)n2)cc1 (centres unmarked) [GSK1379741] | 0 |
| CC(C)(C)n1cnc2c(N)ncnc21 [SKF-97359] | 0 |
| O=C(Nc1n[nH]c2cc(-c3cccc(F)c3)ccc12)C1CC1 [SB-735464] | 1 |
| Cc1c2ccc(N(C)c3ccnc(Nc4cccc(S(N)(=O)=O)c4)n3)cc2nn1Cc1ccccc1.Cl.Cl [GW787226] | 0 |
| O=C(NCCNc1ccnc(Nc2ccc(F)cc2)n1)c1cc2ccccc2s1 [GSK1379874] | 0 |
| Cc1cn2c(=O)cc(N3CCOCC3)nc2n1Cc1cccc(Cl)c1Cl [GSK2334006] | 12 |

System: PKN1
Conditions: concentration: 1 μM, replicates: in singlicate; n = 1

| Structure (SMILES) | %Inh [%] |
| --- | --- |
| Cc1cccc(-c2nc(-c3ccc(S(C)(=O)=O)cc3)sc2-c2ccncc2)c1 | 17 |
| Cc1ccc(NC(=O)c2ccnc(N3CCN(C)CC3)c2)cc1-c1ccc(C(=O)NCC2CC2)cc1 [GW775604] | 0 |
| COc1ccc(COc2cc(-n3cnc4ccccc43)sc2C(N)=O)cc1 [GSK1024304] | 0 |
| Fc1ccc(-c2ncn(CCCN3CCOCC3)c2-c2ccccn2)cc1 [SB-211742] | 0 |
| CCCCCc1nc2c(N)ncnc2n1CCCCC [SKF-97255] | 0 |
| N#Cc1c(N2CCOCC2)sc(-c2ccn[nH]2)c1-c1ccc(Cl)cc1 | 17 |
| O=C(Nc1cccc(-c2nn3ncccc3c2-c2ccnc(Nc3cccc(C(F)(F)F)c3)n2)c1)c1c(F)cccc1F [GSK299495] | 0 |
| CC(=O)Nc1ccc(COc2ccc(Nc3ccnc4cc(-c5ccccn5)ccc34)cc2)cc1.Cl [GW440148] | 32 |
| c1ccc(-c2cc(-c3c[nH]nc3-c3ccccn3)ccn2)cc1 [GW576604] | 9 |
| O=C(c1ccc(-c2cc(-c3c[nH]nc3-c3ccccn3)ccn2)cc1)N1CCOCC1 [GW812171] | 0 |
| Nc1nc(-c2ccc3c(N)n[nH]c3c2)cc(N2CCCC2)n1 [GSK2227430] | 10 |
| COc1ccc(Nc2nccc(N3CCC(NC(=O)Nc4cccc(C(C)=O)c4)C3)n2)cc1 (centres unmarked) [GSK1379731] | 3 |
| O=C1Cc2cc(Nc3nc(NCc4cccc(S(=O)(=O)C(F)(F)F)c4)ncc3C(F)(F)F)ccc2N1 | 0 |
| Cc1cccc(Cn2ccn3c(=O)cc(N4CCOCC4)nc23)c1 [GSK2297542] | 0 |
| O=c1cc(N2CCOCC2)nc2n(Cc3cccc(F)c3)ccn12 [GSK2297430] | 20 |
| Cc1nnc(-c2ccc3occ(-c4ccc(C(C)O)cc4)c3c2)o1 (centres unmarked) | 0 |
| O=c1cc(N2CCOCC2)nc2n(Cc3cccc4ccccc34)ccn12 [GSK2333389] | 15 |

| Structure (SMILES) | %Inh [%] |
| --- | --- |
| Fc1ccc(-c2ncn(CCCN3CCOCC3)c2-c2cccnc2)cc1 [SB-211743] | 0 |
| Cc1ccc(C(=O)NCC(N)=O)cc1-n1c(C)cc(OCc2ccc(F)cc2F)c(Br)c1=O | 6 |
| Cn1ccc2ncnc(Oc3ccc(NC(=O)Nc4ccncc4)c(Cl)c3)c21 | 0 |
| COc1ccc(Nc2ncc(C#N)c(Nc3ccccc3C(N)=O)n2)cc1N1CCN(C)CC1.Cl [GSK1558669] | 83 |
| COc1ccc(S(=O)(=O)NC2CCN(c3cc(C)nc(Nc4cccc(C#N)c4)n3)CC2)cc1.O=C(O)C(F)(F)F [GSK1653539] | 0 |
| c1ccc(-c2n[nH]cc2-c2ccnc3ccccc23)nc1 [GW271431] | 12 |
| Nc1nccc(-c2c(-c3ccc(F)cc3)ncn2C2CCN(CC(F)(F)F)CC2)n1 [SB-236560] | 0 |
| COc1cc2ncn(-c3cc(OCc4sccc4Cl)c(C(N)=O)s3)c2cc1OC [GSK448459] | 0 |
| O=c1cc(N2CCOCC2)nc2n(Cc3cccc(Cl)c3Cl)c(C3CC3)nn12 [GSK2358994] | 2 |
| CCc1nc(-c2cccc(C)c2)c(-c2ccnc(NCc3ccccc3)c2)s1 | 14 |
| CSc1ccc(-c2cc3ncnc(SCC(=O)O)c3s2)cc1 | 8 |
| COc1ccc(Nc2nccc(N3CCC(NC(=O)Nc4cc(C)ccc4C)C3)n2)cc1 (centres unmarked) [GSK1379741] | 0 |
| CC(C)(C)n1cnc2c(N)ncnc21 [SKF-97359] | 0 |
| O=C(Nc1n[nH]c2cc(-c3cccc(F)c3)ccc12)C1CC1 [SB-735464] | 7 |
| Cc1c2ccc(N(C)c3ccnc(Nc4cccc(S(N)(=O)=O)c4)n3)cc2nn1Cc1ccccc1.Cl.Cl [GW787226] | 0 |
| O=C(NCCNc1ccnc(Nc2ccc(F)cc2)n1)c1cc2ccccc2s1 [GSK1379874] | 0 |
| Cc1cn2c(=O)cc(N3CCOCC3)nc2n1Cc1cccc(Cl)c1Cl [GSK2334006] | 33 |
